Results as given in PubChem BioAssay AID1628 (Sanford-Burnham Center for Chemical Genomics, 2009).
About 930 (0.49%) of roughly 190,000 compounds were called active.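 How the source made its calls: active means z-score of insulin promoter reporter brightness in nuclei below -3 at 5 µM, with at least 500 cells counted; inconclusive means wells with under 500 cells, flagged as toxic or sparse; inactive means the rest.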 The list shows a part of the results. Measured potencies and affinities stand elsewhere.

Assay: insulin promoter down-regulators in MIN6 cells, imaging, high-content screening, mouse beta cells (AID 1628)
Details: MIN6 insulin promoter GFP reporter, at 5 µM, stronger effect = lower value

Row | Structure (SMILES) | z-score
1 | Cc1cccn2c(=O)c(/C=C3\SC(=S)NC3=O)c(NCCCN3CCOCC3)nc12 | 5.45 (inactive)
2 | CCOC(=O)Cc1csc(SCC(=O)Nc2cccc(C#N)c2)n1 | 1.27 (inactive)
3 | CCOc1ccc(N2C(N)=NC(N)=NC2(C)C)cc1 | -4.31 (active)
4 | O=C1/C(=N\S(=O)(=O)c2cccs2)C([n+]2cccc(Cc3ccccc3)c2)=C([O-])c2ccccc21 | 6.82 (inactive)
5 | COc1ccc(-c2nnc(SCC3CCCO3)n2C)cc1 (stereo unspecified) | 2.62 (inactive)
6 | N#C/C(=C\c1cc([N+](=O)[O-])c(N2CCCCC2)cc1N1CCCCC1)c1nn(-c2ccccc2)c(N)c1C#N | -3.55 (active)
7 | CCCC(=O)c1c(C)c2ccccc2n1C | 3.01 (inactive)
8 | CCc1ccc2nc3sc(C(=O)N4CCc5ccccc54)c(N)c3cc2c1 | 4.93 (inactive)
9 | COC(=O)c1ccc(NC(=O)Nc2ccc(F)cc2)cc1 | -3.46 (active)
10 | O=Cc1sc(Nc2ccccc2)nc1Cl | 3.66 (inactive)
11 | CC(=Nc1ccc(C)cc1C)c1sc2ccccc2c1O | 3.96 (inactive)
12 | CCOC(=O)c1nnn(-c2nonc2N)c1-c1ccc(OCC)cc1 | 3.82 (inactive)
13 | CC(=O)c1n[nH]nc1Nc1nc(C)cc(C)n1 | 0.61 (inactive)
14 | CC(=O)Nc1ccc(Nc2c3ccccc3nc3ccccc23)cc1 | -3.01 (active)
15 | Cc1ccccc1N1C(=O)CC(c2c[nH]c3ccccc23)C1=O (stereo unspecified) | 3.5 (inactive)
16 | CC(C)N1CCc2c(sc(NC(=O)c3ccc(S(=O)(=O)N4CCc5ccccc54)cc3)c2C(N)=O)C1 | 4.91 (inactive)
17 | COc1ccc(OC)c(-n2c(=S)[nH]c3c(sc(=S)n3-c3ccccc3)c2=O)c1 | 5.22 (inactive)
18 | CC(C)(C)C1CCc2c(sc(N)c2C(N)=O)C1 (stereo unspecified) | -5.29 (active)
19 | CN(C)C(=O)CSc1nnc(-c2cnccn2)n1C | 0.77 (inactive)
20 | O=C(OCC(=O)N1CCN(c2ccccc2)CC1)c1cccc(Cl)c1 | 1.29 (inactive)
21 | CCN(CC)c1ccc2cc(-c3nnc(-c4ccccc4)o3)c(=O)oc2c1 | 15.1 (inactive)
22 | Cc1ccnc(N/C=C(\C#N)c2nc(-c3cccc(Br)c3)cs2)c1 | 7.83 (inactive)
23 | O=C(CSc1nc2ccc(Cl)cc2o1)NCc1ccc2c(c1)OCO2 | 3.95 (inactive)
24 | Cc1ccc(C)c(N=Nc2ccc(O)c3ncccc23)c1 | -4.77 (active)

Row | Structure (SMILES) | z-score
25 | C=CCn1c(-c2oc3nc(-c4ccccc4)cc(-c4ccccc4)c3c2N)n[nH]c1=S | 5.57 (inactive)
26 | COc1ccccc1NC(=O)COC(=O)C1CC2C=CC1C2 (stereo unspecified) | 3.01 (inactive)
27 | CN(C)C(=S)N=Nc1[nH]c2ccccc2c1O | -5.59 (active)
28 | COc1cc(C(C(=O)NC(C)(C)C)N(Cc2ccccc2)C(=O)c2cnccn2)cc(OC)c1OC (stereo unspecified) | -0.06 (inactive)
29 | COC(=O)N/N=C\c1cc2c(cc1Br)OCO2 | 0.97 (inactive)
30 | CC(=O)Nc1ccc2nc(NC(=O)COc3ccccc3C)sc2c1 | 2.47 (inactive)
31 | COC(=O)c1cc(CSc2nc3ccc(C)cc3[nH]2)oc1C | -3.9 (active)
32 | Cc1cc(C)nc(NC2=NCC(=O)N2c2ccc(Cl)cc2)n1 | -3.4 (active)
33 | CC(CNC(=O)c1cncc(O)c1)NC(=O)c1cncc(O)c1 (stereo unspecified) | 3.21 (inactive)
34 | CCCCN(CC(=O)NCc1ccc(Cl)cc1)S(=O)(=O)c1ccc2c(c1)OCCO2 | -4.37 (active)
35 | CC(=O)Nc1ccc(C(=O)N/N=C/c2cc(Br)cc(Br)c2O)cc1 | -3.57 (active)
36 | CCCCNC(=O)C1CC(=O)N(C2CCCCC2)C1 (stereo unspecified) | 3.02 (inactive)
37 | CN1C(=S)N(c2cccnc2)C(=O)/C1=C\c1ccc(N(C)C)cc1 | 5.58 (inactive)
38 | O=S(=O)(c1ccc(Br)cc1)N1CCN(c2cc(-c3ccccc3)nc3ncnn23)CC1 | -6.61 (active)
39 | CC1(C#CC[N+]2(C)CCCCC2)CCC2C(O1)c1ccccc1OC2(C)C (stereo unspecified) | 3.38 (inactive)
40 | NC(=O)c1ccc(NC(=O)COC(=O)c2c3c(nc4ccccc24)/C(=C\c2cccs2)CCC3)cc1 | -3.07 (active)
41 | COc1cccc(NC(=O)N2CCN(c3nnnn3-c3ccccc3)CC2)c1 | 3.09 (inactive)
42 | COc1ccc(Cn2c(=O)sc3ccccc32)cc1OC | -3.63 (active)
43 | Cc1nc(CN(C)C(=O)c2cc(COc3ccc4ncccc4c3)on2)cs1 | -5.59 (active)
44 | NC(=O)CCN1CCN(CCOC2Cc3cc(Cl)ccc3Sc3ccccc32)CC1 (stereo unspecified) | -4.24 (active)
45 | O=C(NNS(=O)(=O)c1ccc(F)cc1F)c1csc(-c2cccnc2)n1 | -3.45 (active)
46 | COc1ccc(C2C(C(C)=O)=C(C)N=c3s/c(=C\c4cc(C)n(C)c4C)c(=O)n32)c(OC)c1 (stereo unspecified) | 8.76 (inactive)
47 | O=C(O)C1CC=CCC1C(=O)Nc1ccc(N2CCN(Cc3ccccc3)CC2)cc1 (stereo unspecified) | -4.25 (active)
48 | CCOCCCNc1nc2c(C)cccn2c(=O)c1/C=C1\SC(=S)N(C(C)CC)C1=O (stereo unspecified) | 17.6 (inactive)

Row | Structure (SMILES) | z-score
49 | COc1ccc(N=c2oc3cc(O)ccc3cc2C(=O)Nc2ccccn2)cc1OC | -3.17 (active)
50 | CCOC(=O)c1ccc(NC(=O)C2(c3ccc(OC)cc3)CCCC2)cc1 | -5.09 (active)
51 | COc1ccc2cc(C(c3nnnn3C(C)(C)C)N3CCc4ccccc4C3)c(=O)[nH]c2c1 (stereo unspecified) | -5.1 (active)
52 | O=C(CCn1c(=O)sc2ccccc21)Nc1cccnc1 | 0.79 (inactive)
53 | O=C(N/N=C/c1cc(Br)ccc1O)Nc1ccccc1 | -4.87 (active)
54 | CCCN1C(=O)/C(=C/c2c(NCCCOCC)nc3c(C)cccn3c2=O)SC1=S | 5.71 (inactive)
55 | CCC(C)(C)C1CCc2c(sc(NC(=O)c3cccs3)c2C(N)=O)C1 (stereo unspecified) | -3.17 (active)
56 | CC(=O)OCC(=O)c1c[nH]c2ccccc12 | 0.26 (inactive)
57 | CCCN1C(=O)c2cccc3c(N4CCCCC4)ccc(c23)C1=O | 3.75 (inactive)
58 | CC1CCCN(c2nc3c(c(=O)n(C)c(=O)n3C)n2CCSc2nc3ccccc3s2)C1 (stereo unspecified) | 3.19 (inactive)
59 | Cc1cc(C)c2[nH]c(=O)c(CN(Cc3ccc4c(c3)OCO4)Cc3nnnn3C3CCCC3)cc2c1 | -3.04 (active)
60 | CC1CCc2nc3ccccc3c(C(=O)OCC(=O)N3CCc4ccccc43)c2C1 (stereo unspecified) | -7.27 (active)
61 | CNC(=S)NNC(=O)c1oc2nc(-c3ccccc3)cc(-c3ccco3)c2c1N | 3.41 (inactive)
62 | Cc1csc(SC(C)C(=O)NCC(=O)Nc2ccc(F)c(F)c2F)n1 (stereo unspecified) | 4.91 (inactive)
63 | Cc1c(-c2cc(C(=O)O)on2)cnn1C | 1.94 (inactive)
64 | OC1(c2cccc(C(F)(F)F)c2)CCN(c2ncnc3c2[nH]c2ccc(F)cc23)CC1 | -4.94 (active)
65 | CCOc1ccc(NC(=S)N2CCC(N(C)CC3CCCO3)CC2)cc1 (stereo unspecified) | 3.59 (inactive)
66 | CCCCSc1cc(C)nc2ncnn12 | 0.8 (inactive)
67 | CC(=O)Nc1sc(/C(C#N)=C/c2ccc(Cl)c(Cl)c2)nc1-c1ccc(C)cc1 | 17.4 (inactive)
68 | CC(C)CC(=O)c1c[nH]c(C(=O)NCCc2ccccn2)c1 | -3.63 (active)
69 | O=C(NCCCn1ccnc1)/C(=C/c1ccco1)NC(=O)c1cccs1 | 3.41 (inactive)
70 | c1ccc(-c2csc(-n3cnnn3)n2)cc1 | 3.13 (inactive)
71 | CN(C)/C=N/c1sc2c(c1C#N)CCC2 | -0.51 (inactive)
72 | NS(=O)(=O)c1cccc2cccnc12 | 5.52 (inactive)

Row | Structure (SMILES) | z-score
73 | CCCCCCc1cc2cc(-c3nnc(-c4cc(OC)c(OC)c(OC)c4)o3)c(=O)oc2cc1O | 9.96 (inactive)
74 | CCOC(=O)/C(=C\C=C1/Sc2cc(OCC)c(OCC)cc2N1CC)C(C)=O | 16.7 (inactive)
75 | O=C(CSCC(=O)N1CCCc2ccccc21)Nc1nc(-c2ccccc2)cs1 | -4.03 (active)
76 | COc1ccc(OCCn2cc(/C(N)=N/O)c3ccccc32)cc1 | 3.09 (inactive)
77 | CN1CCN(C(=O)/C(=C\c2cccs2)NC(=O)c2cccs2)CC1 | 6.06 (inactive)
78 | CN1CCN(C2=CC3=CC(=C(C#N)C#N)CCC3CC2)CC1 (stereo unspecified) | 10.9 (inactive)
79 | CCN(CC)c1ccc(/C=C2/SC(=O)N(C(C)C)C2=O)o1 | 17.3 (inactive)
80 | CCCCN1C(=O)/C(=C/C=C2/CC(C)(C)CN2C)SC1=S | 16.2 (inactive)
81 | Cc1ccc(-n2ncc(Br)c(Br)c2=O)cc1 | -4.97 (active)
82 | Cc1ccccc1N=Nc1c(C)[nH]n(C(N)=S)c1=O | -9.54 (active)
83 | O=C(NCCN1CCCC1)C1(S(=O)(=O)c2ccc(Cl)cc2)CC1 | 3.06 (inactive)
84 | CCS(=O)(=O)N1Cc2ccccc2CC1C(=O)OCC(=O)Nc1ccc(C)cc1 (stereo unspecified) | 5.05 (inactive)
85 | CCN1CCN(c2ncc3c(n2)CC(c2cc(OC)c(OC)c(OC)c2)CC3=O)CC1 (stereo unspecified) | -3.96 (active)
86 | O=C1c2cccc3c(O)ccc(c23)C(=O)N1Cc1ccccc1 | 5.05 (inactive)
87 | O=C(Nc1ccc(Br)cc1)C(c1ccccc1)c1ccccc1 | -0.28 (inactive)
88 | C=CCN1C(=O)c2cccc3c(N4CCCCC4)ccc(c23)C1=O | 5.61 (inactive)
89 | CN(C)S(=O)(=O)c1ccc(NC(=O)C2COc3ccccc3O2)cc1 (stereo unspecified) | 2 (inactive)
90 | Cc1ccc2c(c1)cc(CN(Cc1ccc3c(c1)OCO3)S(=O)(=O)c1ccccc1)c1nnnn12 | -3.75 (active)
91 | COc1nc(OC)nc(N2CCC(C(=O)NCc3cccs3)CC2)n1 | 3.48 (inactive)
92 | COc1cccc(C2C3CN(C)CC=C3C(C#N)=C(N)C2(C#N)C#N)c1OC (stereo unspecified) | 13.7 (inactive)
93 | CC1=C(C(=O)Nc2ccc(F)cc2)C(c2ccncc2)C2=C(CCCC2=O)N1 (stereo unspecified) | 1.21 (inactive)
94 | Cc1ccc(S(=O)(=O)NC(N)=NCCc2ccc(Cl)cc2)cc1 | -4.29 (active)
95 | N#CC1CC(c2ccc([N+](=O)[O-])cc2)=NN1c1ccc([N+](=O)[O-])cc1 (stereo unspecified) | 5.36 (inactive)
96 | COc1ccc(C2C(=O)c3ccccc3C2=O)cc1OC | 3.02 (inactive)
